Hits are enriched below; roughly 27% of the tested compounds scored in any of these assays.
CYP2C19 inh = blocks human cytochrome P450 2C19 | CYP2C19 Supersomes, luciferin-H EGE luminescence, 30 min | inhibition, % at 5 µM | 96,000 compounds, 21% hits;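 active = CYP2C19 inhibition above a set limit at 5 µM in the primary screen, cut at about 50% in these data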;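 also: plate controls were negative control wells for no effect and 2.5 mM tranylcypromine positive control for full effect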
Cav3 T inh = blocks human Cav3.2 T-type calcium channel | B-score at 10 µM | AID 449739 | Cav3.2-expressing cells, Fluo-4 calcium fluorescence FDSS; active compounds read low | 100,000 compounds, 4% hits | O95180;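 active = single-dose well whose peak fluorescence ratio is a statistical outlier from its plate by either plate-standardised score or position-corrected B-score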
CYP2C9 act = activators of human CYP2C9. recombinant CYP2C9, luciferin-H conversion, luminescence; active compounds read high; factor 1 = untreated enzyme, 0 = blocked. 96,000 compounds, 1.4% hits. AID 1024. activation factor at 5 µM;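 active = activation factor of 2 or more for CYP2C9 at a 5 µM dose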;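 also: 0 = sulfaphenazole-blocked wells and 1 = vehicle-only wells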
CYP2C19 activ = activators of human cytochrome P450 2C19; activation factor at 5 µM; P33261; recombinant CYP2C19, luciferin-H EGE luminescence; active compounds read high; 0 = fully inhibited enzyme, 1 = untreated enzyme; 96,000 tested, under 10 active;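 active = activation factor of at least 2 at 5 µM in the primary screen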;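 also: 0 = wells with 2.5 mM tranylcypromine and 1 = vehicle-only wells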
CYP2C9 inhib = blocks human cytochrome P450 2C9; P11712; CYP2C9 Supersomes, luciferin-H conversion, luminescence; inhibition, % at 5 µM; 96,000 compounds, 20% hits;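 active = blocking of liver enzyme CYP2C9 beyond about 50% at 5 µM, limit read from the data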
* marks the source's active call; other numbers are inactive results; . = no result shown.

SMILES	CYP2C19 inh	Cav3 T inh	CYP2C9 act	CYP2C19 activ	CYP2C9 inhib
O=S(=O)(Nc1ccc2nc(C(F)(F)F)[nH]c2c1)c1ccccc1	100.4*	0.0264	0.2	0	81.2*
CCOc1ccc(-c2cc3nc(C4CCN(C(=O)OC(C)(C)C)CC4)c(C(=O)O)cn3n2)cc1	-7.2	-0.766	0.2	1.1	80.7*
COc1cccc(OCC(O)CN2CCOCC2)c1 (stereo unspecified)	-11.1	0.336	1.1	1.1	-13.4
CCCc1cc(=O)[nH]c(SCC(N)=O)n1	0.1	-0.764	1	1	-2.6
CS(=O)(=O)N(CC(=O)N1CCN(c2ccccc2)CC1)c1ccccc1Cl	.	0.606	.	.	.
Cc1cc(C)n(C(=O)c2ccc(S(=O)(=O)NCC3CCCO3)cc2)n1 (stereo unspecified)	32.9	0.00131	0.4	0.7	58.5*
COc1ccccc1NC(=S)NNC(=O)c1nn(C)cc1Cl	56.7*	1.21	0.9	0.4	7.2
C=CCn1c(CSc2nc3ccccc3s2)n[nH]c1=S	50.3*	.	1	0.5	0.5
NC(=O)CC(NC(=O)Cc1ccc(Br)cc1)c1ccc(N2CCN(c3ccc(F)cc3)CC2)c([N+](=O)[O-])c1 (stereo unspecified)	.	0.973	.	.	.
COc1cc(C(C#N)N2CCOCC2)ccc1O (stereo unspecified)	-9.1	-0.944	1.1	1.1	-11.0
O=C(CN1CCSCC1)N1CCc2[nH]c3ccc(Br)cc3c2C1	92.8*	-0.822	0.2	0.1	81.1*
COCCNC(=O)COC(=O)/C=C/c1c(C)nn(Cc2ccc(Cl)cc2Cl)c1Cl	25.9	-1.31	0.4	0.7	56.2*
O=C(c1ccc(F)cc1)N1C2CCC1CC(O)(c1ccccc1F)C2 (stereo unspecified)	52.7*	0.352	0.7	0.5	26.2
Cc1csc(SCC(=O)Nc2ncc(Cl)c(C)c2Cl)n1	38.2	0.434	0.8	0.6	16.6
COc1ccc(C)cc1-n1nnnc1SCc1csc(C)n1	99.0*	0.853	0.3	0	73.4*
O=C(O)CCCCCNS(=O)(=O)c1ccc(Cl)cc1	-20.4	0.402	1.2	1.2	-21.6
CCCc1cc(=O)[nH]c(Nc2ccc(OC)c(Cl)c2)n1	12.6	0.263	0.3	0.9	72.4*
N#CC1=C2SCC(O)(c3ccccc3)N2C(=O)CC1c1cccs1 (stereo unspecified)	81.6*	-1.98	0	0.2	99.3*
Nc1ccc(Oc2ccc3nc(-c4ccccc4)c(-c4ccc([N+](=O)[O-])cc4)nc3c2)cc1	18.2	0.0617	0.4	0.8	56.0*
CCn1c(O)c(C=NCc2cccs2)c(=O)n(CC)c1=S	33.5	-2.56	0.2	0.7	83.0*
CCOC(=O)Cc1c(C)nc2c(-c3ccc(Cl)cc3)c(C)[nH]n2c1=O	56.2*	.	0.9	0.4	8.8
CN(C)CCCn1c(SCC(=O)Nc2sc3c(c2C#N)CCCC3)nnc1-c1ccncc1	13.0	0.085	0.9	0.9	6.7
CC1=CN2CC(O)CN=C2C=C1 (stereo unspecified)	-2.4	-3.07	1.1	1	-9.5
COC(=O)c1c(NC(=O)C2CC2)sc2c1CCCC2	10.9	-0.792	0.7	0.9	28.8
CC(C)(C)C(=O)NCCn1ccc2ccccc21	97.1*	-0.118	0.6	0	42.2
SMILES	CYP2C19 inh	Cav3 T inh	CYP2C9 act	CYP2C19 activ	CYP2C9 inhib
Cc1ccc2c(Cl)cc(Cl)c(OCC(=O)NCc3ccco3)c2n1	12.6	.	1.2	0.9	-20.6
CCCCN(Cc1ccccc1)C(=O)c1cnc2n(c1=O)CCS2	-10.3	0.517	1	1.1	1.8
CCOc1cc(C=O)ccc1OCCSc1ccc(Cl)cc1	28.4	0.399	0.2	0.7	80.6*
CCOC(=O)c1c(N)c(C#N)c2n1CCCC2	0.6	0.678	1	1	-4.5
COc1ccccc1OCCn1c(C(C)O)nc2ccccc21 (stereo unspecified)	85.2*	-1	0.9	0.1	6.9
CCCCNC(=O)NS(=O)(=O)c1ccc(C(=O)OC)o1	-1.5	0.322	0.9	1	14.8
N[C@@H](Cc1c[nH]c2ccccc12)C(=O)O	.	0.196	.	.	.
Cc1ccc(N(CC(=O)NCc2ccco2)S(=O)(=O)c2ccccc2)cc1	93.9*	1.22	0.1	0.1	91.6*
Cc1ccccc1Oc1ccc(Oc2ccccc2C)nn1	26.3	-0.722	1.6	0.7	-61.2
CC(=O)NC(Cc1ccccc1)C(=O)N1CCN(C(=O)c2cccs2)CC1 (stereo unspecified)	-3.9	1.68	1.1	1	-7.6
CNS(=O)(=O)c1cc(OCC(N)=O)c(C)cc1Cl	-16.9	0.594	2.4*	1.2	-140.5
CCOC(=O)CNc1c(-c2ccc(O)cc2)nc2ccccn12	-5.0	0.731	1.1	1.1	-6.0
COCCN1C(=O)N[C@@H](c2ccccc2)[C@H](C(=O)OC)[C@H]1C	.	-1.04	.	.	.
CCOC(=O)C1CCN(CC(=O)Nc2c(C(=O)OC)[nH]c3ccc(Cl)cc23)CC1	72.8*	-1.43	0.5	0.3	45.4
COc1ccccc1C(=O)NCC1CCN(c2ccc(S(=O)(=O)N3CCOCC3)cc2)CC1	58.4*	0.0985	0.6	0.4	35.5
CCOc1cc([C@H]2[C@@H]3CCCC[C@]3(O)CCN2CC(=O)NCc2ccco2)ccc1O	56.1*	0.477	0.5	0.4	54.1*
C=CCn1c(N)c(C(=O)OCCC)c2nc3ccccc3nc21	77.3*	0.422	0.3	0.2	69.4*
Cc1nc(-c2cccc(S(=O)(=O)N3CCCCCC3)c2)cs1	94.7*	-3.48	0.3	0.1	66.5*
O=C(Nc1cccc(-c2cn3cccnc3n2)c1)c1ccc2c(c1)OCO2	10.0	-0.0299	0.4	0.9	59.6*
O=C(NCCn1ccc2ccccc21)c1ccc(S(=O)(=O)N2CCCCC2)cc1	17.0	-1.86	0.4	0.8	56.5*
CC(=O)C1=C(C)NC(SCC(N)=O)=C(C#N)C1c1sccc1C (stereo unspecified)	16.9	0.562	0.8	0.8	19.0
CCN(CC)c1ccc(NC(=O)C(C)C)cc1	1.8	-0.437	0.9	1	8.9
Cn1c(=O)c2c(nc(SCC(=O)N3CCCCCC3)n2C)n(C)c1=O	.	0.557	.	.	.
COc1ccc(NC(=O)C2CCCN(S(=O)(=O)c3cccc4nonc34)C2)cc1 (stereo unspecified)	4.3	-1.51	0.9	1	12.9
N#CCC(=O)N1CCCCCC1	30.3	.	0.7	0.7	25.8
O=C(NC12CC3CC(CC(C3)C1)C2)c1ccccc1O	28.6	-2.69	0.7	0.7	28.4
COC(=O)c1sc2ccccc2c1-n1cccc1C(=O)C(=O)Nc1ccc(Cl)cc1	23.4	-2.21	0	0.8	99.1*
CCc1ccc(NC(=O)c2ccc(C3SCC(=O)N3CCc3ccccc3)cc2)cc1 (stereo unspecified)	47.4	.	0.3	0.5	66.0*
CCC(=O)Nc1nonc1-c1nc2ccccc2n1CC(C)C	17.5	-0.871	0.3	0.8	66.0*
Cc1ccc(NC(NC(=O)c2cccs2)C(Cl)(Cl)Cl)cc1C (stereo unspecified)	11.8	-3	0.4	0.9	56.1*
